Laboratory results as given in PubChem BioAssay (NCI).
This is part of a sample that, as a whole, favours compounds with a hit. Of some 83,000 tested, about 20% had one in any assay.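 Activity criterion: percent growth below 10, measured after cells in 96-well plates were exposed to a single compound concentration for 48 hours.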 A number with no mark means an inactive call. Activity calls are given as the source filed them.

test system: PC-3 prostate; assay: NCI-60 one-dose screen, 48 h (100 = growth as untreated, 0 = no growth, -100 = all killed); conditions: 10 µM unless noted

SMILES	growth
N#Cc1c(NC(=O)c2ccc([N+](=O)[O-])o2)[n+]([O-])c2cc(F)c(F)cc2[n+]1[O-]	98.8%
CC(C)(C)OC(=O)N1C/C(=C\c2cccs2)C(=O)/C(=C/c2cccs2)C1	74.7%
CC(Cc1nnc(SCC(=O)Nc2ccc(I)cc2)n1N)c1ccccc1 (stereo not drawn)	90.2%
COC(=O)CC/C(C)=N\Nc1ccc([N+](=O)[O-])cc1	45.8%
COc1ccccc1OCC(=O)Nc1sc2c(c1C(N)=O)CCC2	88.1%
CC(=O)N1Cc2ccccc2C(C)Cc2cc(Cl)ccc21 (stereo not drawn)	95.8%
COc1ccc(/C(=N/O)c2cc(OC)c(OC)c(OC)c2)c(OC)c1N	19.2%
CC(C)CCC[C@@H](C)[C@H]1CC[C@H]2[C@@H]3CC[C@H]4C/C(=N/O)CC[C@]4(C)[C@H]3CC[C@]12C	83.4%
C/C(=N\NC(=O)CC#N)c1cc2cc(Cl)ccc2o1	92.4%
CCC#CC[C@H]1C/C=C2/C(=O)C=C[C@@H]2C/C=C\CCCC(=O)O1	-19.7% (active)
Cc1cc(C(=O)O)c(N)c(C)n1	96.4%
CCCCCCOc1ccc(C2(Cl)c3ccccc3N(C)c3ccccc32)cc1	21.8%
CC(C)N(Cc1ccc(CN(C(=O)CCl)C(C)C)cc1)C(=O)CCl	29.7%
COc1cc(-n2nc(C(=O)Nc3ccc(C(=O)O)cc3)nc2-c2ccccc2)cc(OC)c1OC	71.3%
NC(=O)NNC(=O)c1ccccc1	96.5%
CC1Cc2c(N(C)C)ncnc2N(C)c2ccc(O)cc21 (stereo not drawn)	72.9%
O=S(=O)(NCCCNc1cc(-c2cn(-c3ccccc3)nc2-c2cccc(O)c2)ccn1)c1ccc(C(F)(F)F)cc1	13.7%
Cc1ccc(S(=O)(=O)N2CCC(C(=O)Nc3ccc(F)cc3F)CC2)cc1	93.9%
COc1ccc2c(c1)NC(=O)CN2c1nc(NC2CC2)nc2ccccc12	4.75% (active)

SMILES	growth
C=C1C(=O)O[C@H]2[C@H]1CC/C(COC(=O)NCCc1cccc(OC)c1)=C\CC[C@@]1(C)O[C@@H]21	50.5%
COc1cc(-c2csc(NC(=O)c3cc(C(F)(F)F)cc(C(F)(F)F)c3)n2)cc(OC)c1OC	10.6%
Clc1nc(Cl)c2ncn(C/C=C/Cn3cnc4c(Cl)nc(Cl)nc43)c2n1	66.6%
Cc1ccc2c(c1)C(C)Cc1c(ncnc1-n1cnc3ccccc31)N2C (stereo not drawn)	21.9%
CCN(CC)S(=O)(=O)c1ccc2[nH]c(=O)cc(C(=O)Nc3ccc(OC)cc3OC)c2c1	105%
COC(=O)CCCCCN=Cc1c(O)c(O)c(C(C)C)c2cc(C)c(-c3c(C)cc4c(C(C)C)c(O)c(O)c(C=NCCCCCC(=O)OC)c4c3O)c(O)c12	14%
CCC(=O)Oc1ccc2c(c1)CC[C@@H]1[C@@H]2CC[C@]2(C)C[C@H](OC(=O)CC)C[C@@H]12	63.1%
C=C1C(=O)O[C@H]2[C@H]1CC/C(COC(=O)NCc1cc(OC)cc(OC)c1)=C\CC[C@@]1(C)O[C@@H]21	30.2%
O=C(Nc1ccc(I)cc1)c1cc([N+](=O)[O-])ccc1O	15.3%
O=C(CNC(=O)c1cccc2ccccc12)Nc1ccccc1Oc1ccccc1	2.31% (active)
O=C(/C=C/CN1CCOCC1)Nc1cc2c(Nc3ccc(F)c(Cl)c3F)ncnc2cc1OCCOC(F)F	46.1%
O=C(NCCc1c[nH]c2ccccc12)C1Cc2ccccc2CN1C(=O)c1ccco1 (stereo not drawn)	96.9%
Nc1cc2c(cc1N)-c1cc(N)c(N)cc1C2	80.5%
COc1ccc(/C(=N\O)c2cc(OC)c(OC)c(OC)c2)c(OC)c1N	20.9%
CCC(c1ccc(OC)cc1)C(CC)c1ccc(O)c(CN2CCCC2)c1 (stereo not drawn)	24.4%
CC(C)(C)c1cc(-c2nc3ccc(N4CCN(CCO)CC4)cc3[nH]2)cc(C(C)(C)C)c1O	58.3%
OCc1c(-c2ccccc2)nc2sccn12	95.7%
O=C(OCCCCOC(=O)n1cnc2ccccc21)n1cnc2ccccc21	91.8%
OC1CC2c3ccccc3C1c1ccccc12 (stereo not drawn)	100%
